{
  "source": "PubChem BioAssay (Tox21)",
  "note": "Results filed as inconclusive are left out. Where a call stands in place of a potency, no number is given. The source made the active and inactive calls. The call rests on the fitted dose curve; in most records, active means well fitted activation curve with a large enough effect in the repeat runs; inconclusive means weak or mixed curves; inactive means flat fitted curve, though single readings scatter. Potency means the concentration at half of the fitted maximal effect.",
  "data": [
    {"assay": "A CellTox Green Cytotoxicity Assay to monitor cytotoxicity in HepG2 cells - 32 hour (AID 1224883); further: nearly all actives have a fitted effect of over 50% in size", "conditions": "CellTox Green fluorescence; series mostly up to 76.8 µM", "text": "National Center for Advancing Translational Sciences [NCATS]\nNIH Chemical Genomics Center [NCGC]\nU.S. Environmental Protection Agency [EPA]\nNational Institutes of Environmental Health Sciences [NIEHS]\nNational Toxicology Program [NTP]\nCell-based models are critical for drug discovery. Determining the natural cytotoxic effects resulting from test compounds is an essential research activity. A CellTox Green Cytotoxicity Assay to monitor cytotoxicity in real time of continues cell culture during 40 hours of the compound treatment was used to screen Tox21 10K library compounds in HepG2 cells. CellTox Green Cytotoxicity Assay is a nonlytic, homogeneous, biofluorescent method to measure cytotoxicity in cell culture after experimental manipulation. The assay system uses a proprietary asymmetric cyanine dye that is excluded from viable cells but preferentially stains the dead cell's DNA. […] Viable cells produce no appreciable increases in fluorescence. Therefore, the fluorescence signal produced by the binding interaction with dead cell DNA is proportional to cytotoxicity.\nThe mixture of HepG2 cell suspension and reagents were dispensed at 600cells/6 ul/well in 1536-well tissue culture treated black solid bottom plates using a Multidrop dispenser. After the assay plates were incubated at a 37 C/5% CO2 incubator for 5 hours, 23 nL of compounds dissolved in DMSO, positive and negative controls was transferred to the assay plate by a pintool work station. The plates were incubated at 37 C for 40 hours. The fluorescence intensity were measured at 0h, 8h, 16h, 24h, 32h and 40h time points using ViewLux plate reader during compound treatment.", "values": [
      {"smiles": "CCN(CC)C(=O)[C@@H]1C=C2c3cccc4[nH]cc(c34)C[C@H]2N(C)C1", "Potency": "inactive"},
      {"smiles": "CNC(=O)Oc1ccc(N(C)C)c(C)c1", "Potency": "inactive"},
      {"smiles": "CC(N)=S", "Potency": "inactive"},
      {"smiles": "O=C1CN=C(c2ccccc2)c2cc([N+](=O)[O-])ccc2N1", "Potency": "inactive"},
      {"smiles": "CCC(C)(C)c1cc(-n2nc3ccccc3n2)c(O)c(C(C)(C)CC)c1", "Potency": "inactive"},
      {"smiles": "CC(C)CC#N", "Potency": "inactive"},
      {"smiles": "Cc1nc(N)nc(N)n1", "Potency": "inactive"},
      {"smiles": "N#Cc1ccncc1", "Potency": "inactive"},
      {"smiles": "CC(C)CP(=S)(S)CC(C)C", "Potency": "inactive"},
      {"smiles": "CC(Oc1ccc(Oc2ncc(C(F)(F)F)cc2Cl)cc1)C(=O)O", "note": "(stereo not given)", "Potency": "inactive"},
      {"smiles": "CC(C)COP(=O)(OCC(C)C)OCC(C)C", "Potency": "inactive"},
      {"smiles": "O=NN1CCCCC1", "Potency": "inactive"},
      {"smiles": "CC(C)NCC(O)c1ccc(N)c(C#N)c1", "note": "(stereo not given)", "Potency": "inactive"},
      {"smiles": "COc1cc(C[C@@H](C)N)c(OC)cc1C", "Potency": "inactive"},
      {"smiles": "O=C(O)c1ccc2[nH]cc(CCCCN3CC=C(c4ccccc4)CC3)c2c1", "Potency": "inactive"},
      {"smiles": "O=C(CCCN1CCC(n2c(=O)[nH]c3ccccc32)CC1)c1ccc(F)cc1", "Potency": "inactive"},
      {"smiles": "COC(=O)C(C)Oc1ccc(Oc2ccc(Cl)cc2Cl)cc1", "note": "(stereo not given)", "Potency": "inactive"},
      {"smiles": "C[C@]1(O)CC[C@H]2[C@@H]3CCC4=CC(=O)CC[C@]4(C)[C@@]3(F)[C@@H](O)C[C@@]21C", "Potency": "inactive"},
      {"smiles": "CCC1(c2ccccc2)C(=O)N=C(O)NC1=O", "note": "(stereo not given)", "Potency": "inactive"},
      {"smiles": "C#C[C@]1(O)C=C[C@H]2[C@@H]3CCC4=CC(=O)CC[C@@H]4[C@H]3CC[C@@]21CC", "Potency": "inactive"},
      {"smiles": "CC1(C)CON(Cc2ccccc2Cl)C1=O", "Potency": "inactive"},
      {"smiles": "N#Cc1c(Cl)cccc1Cl", "Potency": "inactive"},
      {"smiles": "NC(=O)c1cc([N+](=O)[O-])cc([N+](=O)[O-])c1", "Potency": "inactive"},
      {"smiles": "CCC/C(=N\\OCC)C1=C(O)CC(CC(C)SCC)CC1=O", "note": "(stereo not given)", "Potency": "inactive"},
      {"smiles": "CCOC(=O)CP(=O)(OCC)OCC", "Potency": "inactive"},
      {"smiles": "ClC(Cl)(Cl)C(Cl)(Cl)Cl", "Potency": "inactive"},
      {"smiles": "CC(=O)CCc1ccc2c(c1)OCO2", "Potency": "inactive"},
      {"smiles": "COP(=S)(OC)Oc1c(Cl)cc(C)cc1Cl", "Potency": "inactive"},
      {"smiles": "CC1=C(C(=O)Nc2ccccc2)S(=O)(=O)CCO1", "Potency": "inactive"},
      {"smiles": "CCC1(c2ccccc2)C(=O)NC(=O)NC1=O", "Potency": "inactive"},
      {"smiles": "CCOP(=O)(N=C1SCCS1)OCC", "Potency": "inactive"},
      {"smiles": "CCCCc1ccc(O)cc1", "Potency": "21.8 µM (active)"},
      {"smiles": "COc1cccc(C(=O)NN(C(=O)c2cc(C)cc(C)c2)C(C)(C)C)c1C", "Potency": "inactive"},
      {"smiles": "CCOP(=S)(OCC)SCSP(=S)(OCC)OCC", "Potency": "inactive"},
      {"smiles": "Cc1cc(C)c(C(=O)P(=O)(C(=O)c2c(C)cc(C)cc2C)c2ccccc2)c(C)c1", "Potency": "inactive"},
      {"smiles": "CN(C)CCc1ccc(O)cc1", "Potency": "inactive"},
      {"smiles": "ClCC(Cl)(Cl)Cl", "Potency": "inactive"},
      {"smiles": "c1cc[c]([Hg][c]2ccccc2)cc1", "Potency": "49 µM (active)"},
      {"smiles": "Nc1cc2c3c(c1)C(c1ccccc1)=N[C@@H](NC(=O)c1cccnc1)C(=O)N3CC2", "Potency": "inactive"},
      {"smiles": "Clc1cccc(N2CCNCC2)c1", "Potency": "inactive"}
    ]}
  ]
}
